Drawing on PubChem BioAssay (Tox21), this text covers Potency for 40 molecules.

Results filed as inconclusive are left out. Entries that show only a call come without a potency. Active and inactive are the calls of the source. Calls follow the shape of the full dose curve.

This test in a line: qHTS assay for small molecule disruptors of the mitochondrial membrane potential - cell viability (AID 720634).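 Also: human HepG2 liver cancer cells; nearly all actives have a fitted effect of over 20% in size.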 The note with it: HepG2 viability, ATP luminescence (CellTiter-Glo), 1 h; series mostly up to 83.2 µM. The source says:
U.S. Tox21 Program National Center for Advancing Translational Sciences [NCATS] NIH Chemical Genomics Center [NCGC] U.S. Environmental Protection Agency [EPA] National Institutes of Environmental Health Sciences [NIEHS] National Toxicology Program [NTP] U.S. Food and Drug Administration [FDA] Tox21 Assay Overview: Mitochondrial membrane potential (MMP), one of the parameters for mitochondrial function, is generated by mitochondrial electron transport chain that creates an electrochemical gradient by a series of redox reactions. This gradient drives the synthesis of ATP, a crucial molecule for various cellular processes. Measuring MMP in living cells is commonly used to assess the effect of chemicals on mitochondrial function; decreases in MMP can be detected using lipophilic cationic fluorescent dyes. […] The dye accumulates in the mitochondria of healthy cells as aggregates, with red fluorescence. The mitochondrial potential decreases and the dye could not accumulate in the mitochondria and remains in the cytoplasm in monomers, with green fluorescence. In addition to the mitochondrial potential assay, these cells were also used to test the cytotoxicity by determining the cell viability in the culture based on the quantitation of ATP present. The cytotoxicity was measured in the same assay well of MMP assay.
Tox21 Assay Protocol Summary: 2,000 HepG2 cells in 5 uL/well were dispensed into black, clear-bottom 1536-well plates using a Multidrop Combi (Thermo Scientific) dispenser. The assay plates were incubated for an overnight at 37 C to allow cells to attach to the wells, followed by the transfer of 23 nL compound or DMSO vehicle by a pin tool (Kalypsys). The plates were incubated for 1 hr at 37 C and 5% CO2, followed by the addition of 5 uL of 2X m-MPI dye into each well using Flying Reagent Dispenser (Aurora Discovery) and then CellTiter-Glo reagent was added at 4 uL/well and incubated 30 min at room temperature. Then luminescence intensity was quantified on a ViewLux CCD-based plate reader.
(Quantitative high-throughput screening tests each substance at several concentrations.)
`CC(=O)c1ccc2c(c1)N(CCCN(C)C)c1ccccc1S2`: the Potency entry is “inactive”.
Under `CC[N+](C)(CC)CCOC(=O)C(O)(c1ccccc1)C1CCCCC1` (stereo not given) stands “inactive”.
Under `Cc1cc(N)c2cc(NC(=O)Nc3ccc4nc(C)cc(N)c4c3)ccc2n1` stands “inactive”; under `O=C(OCCc1ccccc1)c1ccccc1`, “inactive”.
Under `CC1(c2ccccc2)OC(C(=O)O)=CC1=O` (stereo not given) stands “inactive”; under `C1CCCNCCC1`, “inactive”.
For `CNCCCN1c2ccccc2CCc2ccccc21`, the Potency result is “inactive”.
`CCCCC/C=C\C/C=C\CCCCCCCC(=O)NC(C)c1ccccc1` (stereo not given): the Potency result was “inactive”.
Under `CC(C)=CCC/C(C)=C/CC/C(C)=C/CO` stands “inactive”.
In the case of `OCCN1CCN(CCCN2c3ccccc3C=Cc3ccccc32)CC1` it was “inactive”; in that of `Cc1cccc(C)c1OCC(=O)N[C@@H](Cc1ccccc1)[C@@H](O)C[C@H](Cc1ccccc1)NC(=O)[C@H](C(C)C)N1CCCNC1=O`, “inactive”; in that of `O=C(O)c1nc(Cl)c(Cl)c(Cl)c1Cl`, “inactive”.
`Nc1ncn([C@H]2C[C@H](O)[C@@H](CO)O2)c(=O)n1`: the Potency result is “inactive”.
As for `CCCCCCCCCCCCCCCCOS(=O)(=O)O`, the Potency entry was “inactive”.
For `O=C1[C@H]2CCCC[C@H]2C(=O)N1CCCCN1CCN(c2nsc3ccccc23)CC1`, the Potency result was “inactive”.
Under `Cc1cccc(Nc2ccccc2)c1` stands “inactive”; under `Nc1ccc(S(=O)(=O)Nc2ccccc2)cc1`, “inactive”.
Under `CCC(C)O` (stereo not given) stands “inactive”.
In the case of `O=C(O)C(S)C(S)C(=O)O` (stereo not given), the Potency result was “inactive”.
Regarding `CC(C)C[C@H]1C(=O)N2CCC[C@H]2[C@]2(O)O[C@](NC(=O)[C@@H]3C=C4c5cccc6[nH]c(Br)c(c56)C[C@H]4N(C)C3)(C(C)C)C(=O)N12`, the Potency result was “inactive”.
In the case of `C#CCN(C)CCCOc1ccc(Cl)cc1Cl` it was “inactive”; in that of `O=C1CCC(=O)O1`, “inactive”; in that of `COC(C)(C)CCO`, “inactive”.
`CCN(CC)CCNc1ccc(CNC=O)c2sc3ccc(OC)cc3c(=O)c12`: the Potency entry was “inactive”.
For `CCC(CC)Nc1ccc(C)c(C)c1`, the Potency result was “inactive”.
In the case of `CCCCCC[C@@H](O)C/C=C\CCCCCCCC(=O)OC` it was “inactive”; in that of `Nc1cccc([N+](=O)[O-])c1`, “inactive”; in that of `CC(C)(C)OCC1CO1` (stereo not given), “inactive”.
On to `COc1ccnc(CS(=O)c2nc3ccc(OC(F)F)cc3[nH]2)c1OC` (stereo not given), for which the Potency result is “inactive”.
In the case of `CN(C)c1ccc(CCO)cc1`, the Potency result is “inactive”.
Under `CC1OC(=O)C(C)OC1=O` (stereo not given) stands “inactive”.
In the case of `O=C(Nc1ccc(S(=O)(=O)N2CCOCC2)cc1)c1cc(Cl)ccc1NS(=O)(=O)c1ccc(Cl)s1` it was “inactive”; in that of `CNC(=O)CN(CCN(CCN(CC(=O)[O-])CC(=O)NC)CC(=O)[O-])CC(=O)[O-].O.[Gd+3]`, “inactive”; in that of `NC(=O)C(c1ccccc1)(c1ccccc1)[C@@H]1CCN(CCc2ccc3c(c2)CCO3)C1`, “inactive”.
In the case of `O=C(O)c1ccco1` it was “inactive”.
As to `O=P(O)(OCc1ccccc1)OCc1ccccc1`, the Potency entry was “inactive”.
Under `OCc1cc(C(O)CNCCCCCCOCCCCc2ccccc2)ccc1O` (stereo not given) stands “inactive”; under `CC(CSC(=O)c1ccccc1)C(=O)N1C[C@@H](Sc2ccccc2)C[C@H]1C(=O)O` (stereo not given in full), “inactive”; under `CCO[Si](CCCCl)(OCC)OCC`, “inactive”.
Take `CCOC(=O)c1cccnc1`: the Potency entry is “inactive”.
